Measured values: PubChem BioAssay (Tox21)
Inconclusive results are not listed. A number with no mark means an inactive call. Calls of active or inactive are those of the source. Calls come from the whole dose curve; as a rule, active = well fitted curve in the direction sought with a large enough effect in the repeat runs; inconclusive = weak or mixed curves; inactive = no such curve, though single readings can be large; an effect the other way counts as inactive or inconclusive.
% is set by controls: 0 for no effect and ±100 for the full control effect.

Assay: A CellTox Green Cytotoxicity Assay to monitor cytotoxicity in HepG2 cells - 40 hour (AID 1224879); note: nearly all actives have a fitted effect of over 40% in size; note: potency is the fitted concentration of half-maximal effect
Details: CellTox Green fluorescence; series mostly up to 76.8 µM; cytotoxicity increase: at the top concentration
In short: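 Read-out is fluorescence of a cyanine dye excluded from live cells that stains DNA of dead HepG2 cells, with signal proportional to cytotoxicity. Plates were read at 0, 8, 16, 24, 32 and 40 h after compound addition.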
For `Cc1ccc2c(c1)CCCN2`, the “cytotoxicity increase” value was 6.2%.
In the case of `O=C(NC(Cc1cc(=O)[nH]c2ccccc12)C(=O)O)c1ccc(Cl)cc1` (stereo not drawn), the “cytotoxicity increase” value is reported as -0.0735% [at 35.3 µM].
For `CC(C)(O)CCc1ccccc1`, the “cytotoxicity increase” value was 3.43%.
In the case of `Cc1ccc(N(CCO)CCO)cc1`, the “cytotoxicity increase” value is reported as -11.5%.
In the case of `O=CNNC=O`, the “cytotoxicity increase” value is reported as -6.18%.
In the case of `CCOc1ncc(F)c(=O)[nH]1`, the “cytotoxicity increase” value is reported as 5.03% [at 35.3 µM].
For `Cc1cc(CCC(=O)OCCOCCOCCOC(=O)CCc2cc(C)c(O)c(C(C)(C)C)c2)cc(C(C)(C)C)c1O`, the “cytotoxicity increase” value was -16.8%.
With `CC(C)(C(=O)c1cccnc1)c1cccnc1` the “cytotoxicity increase” value was -15.7% [at 35.3 µM].
With `C[C@@H]1C[C@H]2[C@@H]3CCC4=CC(=O)C=C[C@]4(C)[C@@]3(F)[C@@H](O)C[C@]2(C)[C@@]1(O)C(=O)COP(=O)(O)O` the “cytotoxicity increase” value was -4.33%.
With `COC(=O)Nc1nc2ccc(C(=O)C3CC3)cc2[nH]1` the Potency was 848 nM (active).
For `O=S(=O)(O)CO`, the “cytotoxicity increase” value was 15.9%.
In the case of `CCCCCCOC(=O)CCCCC`, the “cytotoxicity increase” value is reported as -7.08%.
With `O=C(O)CCC(=O)c1ccc(-c2ccccc2)cc1` the “cytotoxicity increase” value was 1.16% [at 35.3 µM].
For `C=CCOC(=O)COCCC(C)C`, the “cytotoxicity increase” value was -0.105%.
With `CCCCCCCC/C=C/C(=O)O` the “cytotoxicity increase” value was -16.4% [at 35.3 µM].
In the case of `CCCCCCC(CO)CCCC` (stereo not drawn), the “cytotoxicity increase” value is reported as 29.2%.
For `Nc1nc(-c2ccc([N+](=O)[O-])cc2)cs1`, the “cytotoxicity increase” value was -2.67%.
In the case of `COC(OC)OC`, the “cytotoxicity increase” value is reported as -1.85%.
For `O=c1[nH]c2cc(C(F)(F)F)c(N3CCOCC3)cc2n(CP(=O)(O)O)c1=O`, the “cytotoxicity increase” value was -8.72% [at 35.3 µM].
Work on `CCCCCCCCCCCCCCN(C)C` yielded a cytotoxicity increase of -7.14% [at 15.8 µM].
For `CCC(Cl)CC(Cl)C(Cl)C(Cl)C(Cl)C(C)Cl` (stereo not drawn), the cytotoxicity increase was 0.801% [at 15.8 µM].
In the case of `CCCCCCCCCCCCCCCC(=O)OCC`, the “cytotoxicity increase” value is reported as 9.57%.
With `COc1ccc(CCN(C)CCCN2CCc3cc(OC)c(OC)cc3CC2=O)cc1OC` the “cytotoxicity increase” value was -8.11% [at 35.3 µM].
In the case of `CCCCC[C@H](O)/C=C/[C@H]1[C@H](O)CC(=O)[C@@H]1C/C=C\CCCC(=O)O`, the “cytotoxicity increase” value is reported as 7.23% [at 35.3 µM].
In the case of `CC[C@H]1OC(=O)[C@H](C)[C@@H](O[C@H]2C[C@@](C)(OC)[C@@H](O)[C@H](C)O2)[C@H](C)[C@@H](O[C@@H]2O[C@H](C)C[C@H](N(C)C)[C@H]2O)[C@](C)(O)C[C@@H](C)CN(C)[C@H](C)[C@@H](O)[C@]1(C)O`, the “cytotoxicity increase” value is reported as 7.21% [at 35.3 µM].

Assay: qHTS RealTime-Glo MT Cell Viability Assay in HEK293 cells - 0 hour (AID 1224880); note: top concentration of the series differs between compounds; nearly all actives have a fitted effect of over 45% in size
Details: RealTime-Glo luminescence; series mostly up to 76.8 µM; activity change, negative = cytotoxicity: at the top concentration
In short: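 Cells were seeded together with NanoLuc luciferase and a prosubstrate that viable cells reduce to a luciferase substrate. After a 5 h incubation at 37 C/5% CO2, compounds were added and luminescence was measured repeatedly during 40 h of treatment.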
For `O=C1[C@@H]2[C@H]3CC[C@H](C3)[C@@H]2C(=O)N1CCCCN1CCN(c2ncccn2)CC1`, the “activity change, negative = cytotoxicity” value was -4.12% [at 35.3 µM].
For `Cc1ccc2c(c1)CCCN2`, the “activity change, negative = cytotoxicity” value was -0.784%.
In the case of `O=C(NC(Cc1cc(=O)[nH]c2ccccc12)C(=O)O)c1ccc(Cl)cc1` (stereo not drawn), the “activity change, negative = cytotoxicity” value is reported as -2.76% [at 35.3 µM].
In the case of `CC(C)(C)C1(CCc2ccc(Cl)cc2)CO1` (stereo not drawn), the “activity change, negative = cytotoxicity” value is reported as 15.9%.
With `CC(C)(O)CCc1ccccc1` the “activity change, negative = cytotoxicity” value was -1.69%.
For `Cc1ccc(N(CCO)CCO)cc1`, the “activity change, negative = cytotoxicity” value was 14.1%.
In the case of `CSCC[C@H](NC(=O)[C@H](Cc1c[nH]c2ccccc12)NC(=O)CCNC(=O)OC(C)(C)C)C(=O)N[C@@H](CC(=O)O)C(=O)N[C@@H](Cc1ccccc1)C(N)=O`, the “activity change, negative = cytotoxicity” value is reported as -0.489% [at 35.3 µM].
For `O=CNNC=O`, the “activity change, negative = cytotoxicity” value was 0.799%.
In the case of `O=C(O)CO`, the “activity change, negative = cytotoxicity” value is reported as 9.99%.
With `CCOc1ncc(F)c(=O)[nH]1` the “activity change, negative = cytotoxicity” value was 2.62% [at 35.3 µM].
For `O=C(O)CNC(=O)c1ccccc1I`, the “activity change, negative = cytotoxicity” value was 11.2% [at 35.3 µM].
With `Cc1cc(CCC(=O)OCCOCCOCCOC(=O)CCc2cc(C)c(O)c(C(C)(C)C)c2)cc(C(C)(C)C)c1O` the “activity change, negative = cytotoxicity” value was 7.7%.
In the case of `COc1cc(C(C)=O)ccc1OCCCN1CCC(c2noc3cc(F)ccc23)CC1`, the “activity change, negative = cytotoxicity” value is reported as 2.07% [at 35.3 µM].
With `Nc1ccn([C@H]2CS[C@@H](CO)O2)c(=O)n1` the “activity change, negative = cytotoxicity” value was -3.1%.
For `CC(C)(C(=O)c1cccnc1)c1cccnc1`, the “activity change, negative = cytotoxicity” value was 6.67% [at 35.3 µM].
For `C[C@@H]1C[C@H]2[C@@H]3CCC4=CC(=O)C=C[C@]4(C)[C@@]3(F)[C@@H](O)C[C@]2(C)[C@@]1(O)C(=O)COP(=O)(O)O`, the “activity change, negative = cytotoxicity” value was -3.65%.
With `Cc1ccc(S(=O)(=O)NC(=O)NC2CCCCC2)cc1` the “activity change, negative = cytotoxicity” value was -1.09% [at 35.3 µM].
For `COC(=O)Nc1nc2ccc(C(=O)C3CC3)cc2[nH]1`, the “activity change, negative = cytotoxicity” value was -12.8% [at 35.3 µM].
For `O=S(=O)(O)CO`, the “activity change, negative = cytotoxicity” value was 3.86%.
With `FC(F)(F)C(F)(F)C(F)(F)C(F)(F)CCI` the “activity change, negative = cytotoxicity” value was 3.75% [at 35.3 µM].
For `CCCCCCOC(=O)CCCCC`, the “activity change, negative = cytotoxicity” value was 5.37%.
With `O=C(O)CCC(=O)c1ccc(-c2ccccc2)cc1` the “activity change, negative = cytotoxicity” value was -2.55% [at 35.3 µM].
For `CCC(CO)(CO)CO`, the “activity change, negative = cytotoxicity” value was -0.898%.
With `C=CCOC(=O)COCCC(C)C` the “activity change, negative = cytotoxicity” value was 0.328%.
For `CCOC(=O)C(C)O` (stereo not drawn), the “activity change, negative = cytotoxicity” value was 4.23%.
For `CCCCCCCC/C=C/C(=O)O`, the “activity change, negative = cytotoxicity” value was 4.8% [at 35.3 µM].
With `CCCCCCC(CO)CCCC` (stereo not drawn) the “activity change, negative = cytotoxicity” value was -7.09%.
For `Nc1nc(-c2ccc([N+](=O)[O-])cc2)cs1`, the “activity change, negative = cytotoxicity” value was -0.652%.
For `COC(OC)OC`, the “activity change, negative = cytotoxicity” value was 12.5%.
With `O=c1[nH]c2cc(C(F)(F)F)c(N3CCOCC3)cc2n(CP(=O)(O)O)c1=O` the “activity change, negative = cytotoxicity” value was -2.86% [at 35.3 µM].
`CCCCCCCCCCCCCCN(C)C` gave an activity change, negative = cytotoxicity of 0% [at 15.8 µM].
In the case of `CCCCCCCCCCCCCCCC(=O)OCC`, the “activity change, negative = cytotoxicity” value is reported as -1.25%.
In the case of `COc1ccc(CCN(C)CCCN2CCc3cc(OC)c(OC)cc3CC2=O)cc1OC`, the “activity change, negative = cytotoxicity” value is reported as 16.2% [at 35.3 µM].
